# Laboratory results as given in the supplement of paper PMC10849652.
# Targets with a hit are over-represented here; the source holds about 7,900 in all. About 0.6% of all pairs of compound and target were hits. Values without a mark were called inactive.
# Assays:
# Experiment in all cases: log2 fold change, soluble protein after heating vs DMSO (PISA); higher = thermal stabilisation; K562 cells, 10 uM, 30 min; active = over 0.2 and 3.5 SD of the protein, either way, in both replicates (recomputed)
# erlotinib = compound: C#Cc1cccc(Nc2ncnc3cc(OCCOC)c(OCCOC)cc23)c1 [erlotinib]
# Procedure, shortened: (§1)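 K562 cells at 2×10^6 cells/mL were treated for 30 min with 10 μM compound, and aliquots were heated for 3 min over 48°C-58°C before pooling. Extraction used PBS with 0.5% NP-40 at 4°C, and soluble protein was the supernatant after 21,000xg for 90 min, measured by TMTpro 16plex LC-MS/MS with channel sums equalised. Thermal stability values, relative to control samples and from duplicates, are log2 fold changes.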
# [1] = compound: C/C(=N\NC(=O)C1=CC(=CC=C1)S(=O)(=O)N2CCOCC2)/C3=C(C=CC(=C3)Cl)O
# Procedure, shortened: as §1
# [2] = compound: C1=CC(=C(C=C1Cl)C2=NC3=NC=CN=C3C(=N2)NC4=CC=NC=C4)F
# Procedure, shortened: as §1
# [3] = compound: C1=CC(=CC=C1C2=NC3=C(N2)C=C(C=C3)C(=O)N)OC4=CC=C(C=C4)Cl
# Procedure, shortened: as §1
# [4] = compound: C1=CC2=C(C=CC(=C2)/C=C\3/C(=O)NC(=NCC4=CC=CS4)S3)N=C1
# Procedure, shortened: as §1
# [5] = compound: C1=CC2=NC=CN=C2C=C1/C=C/3\C(=O)NC(=O)S3
# Procedure, shortened: as §1
# [6] = compound: C1=CC=C(C=C1)C2=NC(=C(N2)C3=CC=NC=C3)C4=CC(=C(C=C4)Cl)O
# Procedure, shortened: as §1
# [7] = compound: C1=CC=C2C(=C1)C3=NNC4=CC=CC(=C43)C2=O
# Procedure, shortened: as §1
# [8] = compound: C1CCN(C1)C(=O)NC2=CC=CC(=C2)NC3=NC=C(C(=N3)NCCC4=CN=CN4)Br
# Procedure, shortened: as §1
# [9] = compound: C1CN(CCC1(CC2=CC=C(C=C2)Cl)N)C3=NC=NC4=C3C=CN4
# Procedure, shortened: as §1
# IRAK-1-4 Inhibitor I = compound: C1COCCN1CCN2C3=CC=CC=C3N=C2NC(=O)C4=CC(=CC=C4)[N+](=O)[O-] [IRAK-1-4 Inhibitor I]
# Procedure, shortened: as §1
# ibrutinib = compound: C=CC(=O)N1CCC[C@@H](n2nc(-c3ccc(Oc4ccccc4)cc3)c3c(N)ncnc32)C1 [ibrutinib]
# Procedure, shortened: as §1
# [10] = compound: CC(=O)c1cnc2ccc(-c3cc(Cl)c(O)c(Cl)c3)nc2c1N[C@H]1CC[C@H](CN(C)C)CC1
# Procedure, shortened: as §1
# ralimetinib = compound: CC(C)(C)Cn1c(N)nc2ccc(-c3[nH]c(C(C)(C)C)nc3-c3ccc(F)cc3)nc21 [ralimetinib]
# Procedure, shortened: as §1
# [11] = compound: CC(C)(O)CC(=O)NCCn1ccc2ncnc(Nc3ccc(Oc4cccc(C(F)(F)F)c4)c(Cl)c3)c21
# Procedure, shortened: as §1
# [12] = compound: CC(C)C1=C2N=C(C=C(N2N=C1)NCC3=CC=CC=C3)NCCCCCCN
# Procedure, shortened: as §1
# [13] = compound: CC(C)C[C@@H](C=O)NC(=O)[C@H](CC(C)C)NC(=O)[C@H](CC(C)C)NC(=O)OCc1ccccc1
# Procedure, shortened: as §1
# pinometostat = compound: CC(C)N(C[C@H]1O[C@@H](n2cnc3c(N)ncnc32)[C@H](O)[C@@H]1O)[C@H]1C[C@@H](CCc2nc3cc(C(C)(C)C)ccc3[nH]2)C1 [pinometostat]
# Procedure, shortened: as §1
# [14] = compound: CC1=C(C(CC(=O)N1)C2=CC=C(C=C2)C(F)(F)F)C(=O)NC3=C(C=C4C(=C3)C=NN4)F
# Procedure, shortened: as §1
# [15] = compound: CC1=C(C2=C(C=C1)C(=O)C3=CC=CC=C3N2CCCN)C
# Procedure, shortened: as §1
# UniProt Q9Y6D6, sequence (Q9Y6D6 whole entry, looked up): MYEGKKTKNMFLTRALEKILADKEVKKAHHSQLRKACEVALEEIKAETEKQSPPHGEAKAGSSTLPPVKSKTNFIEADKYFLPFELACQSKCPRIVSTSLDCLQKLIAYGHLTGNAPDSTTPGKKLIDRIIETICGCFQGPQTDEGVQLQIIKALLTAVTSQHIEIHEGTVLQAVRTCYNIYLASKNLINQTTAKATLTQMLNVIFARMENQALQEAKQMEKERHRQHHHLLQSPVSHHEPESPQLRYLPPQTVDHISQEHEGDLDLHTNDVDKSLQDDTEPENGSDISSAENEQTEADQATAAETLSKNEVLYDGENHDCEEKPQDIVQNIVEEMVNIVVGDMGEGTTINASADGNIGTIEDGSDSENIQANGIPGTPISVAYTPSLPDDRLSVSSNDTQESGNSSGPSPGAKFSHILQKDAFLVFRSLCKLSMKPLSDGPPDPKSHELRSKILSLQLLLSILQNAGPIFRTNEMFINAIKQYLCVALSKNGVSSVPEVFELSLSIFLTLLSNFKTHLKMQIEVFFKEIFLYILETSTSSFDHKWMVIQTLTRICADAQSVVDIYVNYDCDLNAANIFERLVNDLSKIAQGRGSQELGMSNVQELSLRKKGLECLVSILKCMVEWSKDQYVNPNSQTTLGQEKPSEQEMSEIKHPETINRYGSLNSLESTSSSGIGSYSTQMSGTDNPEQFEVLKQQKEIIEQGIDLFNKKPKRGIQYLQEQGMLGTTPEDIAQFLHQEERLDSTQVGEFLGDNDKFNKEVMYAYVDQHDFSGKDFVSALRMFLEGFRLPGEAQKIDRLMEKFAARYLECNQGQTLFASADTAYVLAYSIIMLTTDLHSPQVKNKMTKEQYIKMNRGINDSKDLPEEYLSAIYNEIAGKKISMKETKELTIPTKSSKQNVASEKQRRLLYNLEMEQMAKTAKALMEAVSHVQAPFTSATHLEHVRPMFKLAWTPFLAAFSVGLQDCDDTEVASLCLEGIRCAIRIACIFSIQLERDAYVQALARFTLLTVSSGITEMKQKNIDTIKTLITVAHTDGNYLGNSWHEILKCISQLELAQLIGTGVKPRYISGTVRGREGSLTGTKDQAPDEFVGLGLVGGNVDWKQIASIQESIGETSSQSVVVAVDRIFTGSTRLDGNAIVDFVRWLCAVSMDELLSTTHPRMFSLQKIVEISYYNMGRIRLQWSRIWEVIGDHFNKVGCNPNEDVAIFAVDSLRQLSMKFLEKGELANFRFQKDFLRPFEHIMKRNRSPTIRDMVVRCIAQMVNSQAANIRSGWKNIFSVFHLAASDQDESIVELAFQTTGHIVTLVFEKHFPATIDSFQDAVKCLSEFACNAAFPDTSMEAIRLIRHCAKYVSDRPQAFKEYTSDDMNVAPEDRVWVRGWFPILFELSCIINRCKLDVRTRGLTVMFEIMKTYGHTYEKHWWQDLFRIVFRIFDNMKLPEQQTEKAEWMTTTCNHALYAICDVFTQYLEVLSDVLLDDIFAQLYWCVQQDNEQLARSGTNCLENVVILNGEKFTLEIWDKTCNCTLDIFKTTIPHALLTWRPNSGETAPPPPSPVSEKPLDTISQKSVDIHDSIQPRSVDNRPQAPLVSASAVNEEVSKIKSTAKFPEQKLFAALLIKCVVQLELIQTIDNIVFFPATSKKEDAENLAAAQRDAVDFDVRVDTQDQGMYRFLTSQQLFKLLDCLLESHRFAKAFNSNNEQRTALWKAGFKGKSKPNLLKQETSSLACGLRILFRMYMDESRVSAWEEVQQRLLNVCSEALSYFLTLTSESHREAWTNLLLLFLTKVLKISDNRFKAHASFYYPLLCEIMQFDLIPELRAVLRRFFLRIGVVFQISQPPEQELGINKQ
# UniProt Q96CW1, sequence (Q96CW1 whole entry, looked up): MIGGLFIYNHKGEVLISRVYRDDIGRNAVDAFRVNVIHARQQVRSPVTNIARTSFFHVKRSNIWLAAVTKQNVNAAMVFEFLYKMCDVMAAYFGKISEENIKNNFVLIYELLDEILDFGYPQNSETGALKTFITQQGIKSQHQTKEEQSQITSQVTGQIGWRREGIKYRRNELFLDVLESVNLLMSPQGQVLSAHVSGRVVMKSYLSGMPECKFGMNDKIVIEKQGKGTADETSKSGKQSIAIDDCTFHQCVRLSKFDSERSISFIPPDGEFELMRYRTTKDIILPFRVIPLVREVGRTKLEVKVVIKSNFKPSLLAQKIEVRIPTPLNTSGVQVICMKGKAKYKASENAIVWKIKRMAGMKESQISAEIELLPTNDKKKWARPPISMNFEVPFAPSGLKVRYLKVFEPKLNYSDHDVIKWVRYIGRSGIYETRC
# UniProt P36405, sequence (P36405 whole entry, looked up): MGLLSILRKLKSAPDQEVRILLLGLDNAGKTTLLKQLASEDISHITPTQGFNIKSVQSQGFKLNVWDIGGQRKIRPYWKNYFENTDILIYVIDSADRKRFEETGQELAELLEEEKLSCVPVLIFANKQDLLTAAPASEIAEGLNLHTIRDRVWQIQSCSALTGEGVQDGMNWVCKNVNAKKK
# UniProt Q02252, sequence (Q02252 whole entry, looked up): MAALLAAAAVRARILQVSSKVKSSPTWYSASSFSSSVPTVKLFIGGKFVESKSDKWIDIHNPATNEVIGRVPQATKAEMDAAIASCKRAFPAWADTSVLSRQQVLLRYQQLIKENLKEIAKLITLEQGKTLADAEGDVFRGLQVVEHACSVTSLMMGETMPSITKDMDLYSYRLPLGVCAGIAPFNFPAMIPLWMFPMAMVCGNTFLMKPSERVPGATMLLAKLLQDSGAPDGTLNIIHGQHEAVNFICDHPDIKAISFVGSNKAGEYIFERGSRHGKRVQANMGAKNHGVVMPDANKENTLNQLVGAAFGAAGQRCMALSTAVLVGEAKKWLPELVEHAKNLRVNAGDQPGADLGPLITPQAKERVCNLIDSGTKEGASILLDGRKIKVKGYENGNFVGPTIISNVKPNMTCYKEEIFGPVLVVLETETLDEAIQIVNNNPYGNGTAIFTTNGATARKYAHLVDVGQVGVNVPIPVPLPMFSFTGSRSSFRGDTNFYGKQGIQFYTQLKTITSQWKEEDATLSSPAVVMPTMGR
# UniProt Q8N6H7, sequence (Q8N6H7 whole entry, looked up): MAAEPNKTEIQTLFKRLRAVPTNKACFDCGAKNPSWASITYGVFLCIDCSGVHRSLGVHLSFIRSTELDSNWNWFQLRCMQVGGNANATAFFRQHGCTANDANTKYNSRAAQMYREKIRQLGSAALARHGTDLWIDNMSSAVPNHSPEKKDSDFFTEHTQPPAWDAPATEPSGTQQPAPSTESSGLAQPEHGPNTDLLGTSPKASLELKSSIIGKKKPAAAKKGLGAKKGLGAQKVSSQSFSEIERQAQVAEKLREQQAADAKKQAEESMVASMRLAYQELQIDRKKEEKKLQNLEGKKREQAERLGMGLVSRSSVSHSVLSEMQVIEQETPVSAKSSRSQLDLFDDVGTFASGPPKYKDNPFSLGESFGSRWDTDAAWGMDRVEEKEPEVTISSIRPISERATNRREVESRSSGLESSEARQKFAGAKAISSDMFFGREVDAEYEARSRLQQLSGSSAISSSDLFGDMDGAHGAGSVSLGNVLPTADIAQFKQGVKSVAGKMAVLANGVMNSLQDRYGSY
# UniProt Q9NX46, sequence (Q9NX46 whole entry, looked up): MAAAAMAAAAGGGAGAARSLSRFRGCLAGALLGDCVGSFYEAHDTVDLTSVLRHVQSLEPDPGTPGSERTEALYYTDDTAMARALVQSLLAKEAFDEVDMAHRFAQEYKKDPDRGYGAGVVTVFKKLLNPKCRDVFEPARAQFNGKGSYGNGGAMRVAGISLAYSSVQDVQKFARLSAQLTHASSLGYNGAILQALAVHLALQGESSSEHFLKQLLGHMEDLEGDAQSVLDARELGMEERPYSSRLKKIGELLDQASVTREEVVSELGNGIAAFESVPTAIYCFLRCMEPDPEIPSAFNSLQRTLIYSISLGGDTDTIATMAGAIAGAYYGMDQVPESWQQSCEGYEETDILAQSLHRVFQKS
# UniProt P24666, sequence (P24666 whole entry, looked up): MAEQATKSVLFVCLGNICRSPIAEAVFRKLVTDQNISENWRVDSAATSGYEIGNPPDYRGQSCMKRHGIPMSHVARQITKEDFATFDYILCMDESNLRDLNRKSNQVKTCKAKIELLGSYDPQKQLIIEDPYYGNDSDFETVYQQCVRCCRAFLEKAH
# UniProt O95782, sequence (O95782 whole entry, looked up): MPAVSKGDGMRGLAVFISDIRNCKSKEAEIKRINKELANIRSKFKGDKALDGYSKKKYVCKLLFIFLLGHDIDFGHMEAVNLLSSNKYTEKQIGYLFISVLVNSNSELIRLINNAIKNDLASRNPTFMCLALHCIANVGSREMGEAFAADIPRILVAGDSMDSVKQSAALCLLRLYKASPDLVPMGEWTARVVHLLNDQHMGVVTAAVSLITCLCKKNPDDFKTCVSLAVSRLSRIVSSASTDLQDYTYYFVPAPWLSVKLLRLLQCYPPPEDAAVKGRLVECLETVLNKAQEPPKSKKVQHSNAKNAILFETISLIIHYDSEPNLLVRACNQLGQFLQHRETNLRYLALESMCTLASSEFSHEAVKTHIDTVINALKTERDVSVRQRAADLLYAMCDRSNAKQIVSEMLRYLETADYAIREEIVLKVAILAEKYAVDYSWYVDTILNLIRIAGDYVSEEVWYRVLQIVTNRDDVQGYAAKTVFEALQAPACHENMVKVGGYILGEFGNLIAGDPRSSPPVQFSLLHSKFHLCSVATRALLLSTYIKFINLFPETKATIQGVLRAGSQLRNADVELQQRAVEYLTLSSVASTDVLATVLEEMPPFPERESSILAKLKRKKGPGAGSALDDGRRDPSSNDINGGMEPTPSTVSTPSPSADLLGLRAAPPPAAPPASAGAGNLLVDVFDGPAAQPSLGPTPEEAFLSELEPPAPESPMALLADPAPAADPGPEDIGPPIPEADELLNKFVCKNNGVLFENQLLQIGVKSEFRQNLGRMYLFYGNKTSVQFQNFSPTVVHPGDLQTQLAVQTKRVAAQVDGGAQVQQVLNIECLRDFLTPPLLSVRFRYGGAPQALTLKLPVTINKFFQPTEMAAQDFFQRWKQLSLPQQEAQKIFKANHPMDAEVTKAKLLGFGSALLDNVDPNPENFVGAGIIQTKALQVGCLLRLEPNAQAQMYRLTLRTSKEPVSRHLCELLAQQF
Target,log2 fold change (erlotinib),log2 fold change [1],log2 fold change [2],log2 fold change [3],log2 fold change [4],log2 fold change [5],log2 fold change [6],log2 fold change [7],log2 fold change [8],log2 fold change [9],log2 fold change (IRAK-1-4 Inhibitor I),log2 fold change (ibrutinib),log2 fold change [10],log2 fold change (ralimetinib),log2 fold change [11],log2 fold change [12],log2 fold change [13],log2 fold change (pinometostat),log2 fold change [14],log2 fold change [15]
ARL3 (UniProt P36405),-0.009,0.007,0.033,-0.037,0.046,0.007,0.019,-0.015,-0.026,0.041,0.049,-0.01,-0.033,-0.042,-0.034,0.065,-0.057,-0.029,0.002,0.017
AP2M1 (UniProt Q96CW1),-0.067,0.006,-0.012,0.017,0.005,-0.016,0.036,-0.26 (active),-0.367 (active),-0.01,-0.049,0.043,-0.043,0.036,0.022,0.045,0.011,0.026,0.011,0.079
AHCYL1 (UniProt O43865),0.083,-0.032,-0.008,-0.042,0.001,0.086,0.09,0.118,0.077,0.104,0.035,0.062,0.337 (active),0.008,-0.016,0.014,0.001,-0.048,-0.033,-0.004
ACP1 isoform 2 (UniProt P24666),0.072,0.011,0.038,0.024,0.029,-0.008,-0.018,0,0.004,-0.039,-0.082,-0.028,-0.013,0.009,-0.264 (active),-0.109,-0.039,0.073,-0.061,-0.296 (active)
ALDH6A1 (UniProt Q02252),0.067,-0.02,0.061,-0.144,0.074,-0.043,0.038,-0.038,-0.03,0.043,0.004,-0.023,-0.041,0.019,-0.155,-0.068,-0.002,-0.01,-0.004,0.018
ANAPC2 (UniProt Q9UJX6),-0.028,0.064,-0.002,0.018,0.002,0.144,-0.029,0.022,-0.033,-0.022,0.018,-0.045,0.005,0.011,-0.025,-0.083,0.055,0.078,-0.044,-0.051
AP2A1 (UniProt O95782),-0.019,0.012,-0.035,0.003,-0.041,0.003,0.057,-0.381 (active),-0.527 (active),-0.038,-0.054,0.01,-0.14,0.052,0.027,0.023,-0.06,0,0.01,0.081
ADPRHL2 (UniProt Q9NX46),0.03,0.024,0.122,0.048,0.043,0.006,0.019,0.049,0.003,-0.165,0,-0.021,-0.025,-0.021,-0.088,0.08,-0.038,-0.015,-0.126,-0.002
ARFGEF1 (UniProt Q9Y6D6),0.016,0.025,0.03,-0.03,0.016,0.015,0.101,0.051,-0.013,0.043,0.016,-0.061,0.036,0.132,-0.018,0.051,-0.019,0.001,-0.065,0.07
ANXA5 (UniProt P08758),-0.012,0.1,0.06,-0.039,0.009,0.002,0.013,0.038,0.022,-0.012,-0.013,-0.05,-0.019,-0.018,-0.006,-0.069,0.017,-0.026,0,0.032
ARFGAP2 (UniProt Q8N6H7),0.017,0.034,0.019,-0.016,0.06,0,-0.01,-0.007,-0.053,-0.009,-0.016,-0.064,-0.014,-0.001,-0.032,0.062,-0.005,0.046,-0.006,0.005
AKR1C3 (UniProt P42330),0.063,0.067,0.117,-0.095,0.02,0.067,0.796 (active),-0.022,0.031,0.044,0.072,-0.108,0.015,0.085,0.265,0.025,-0.149,-0.069,-0.064,-0.049
